Laboratory results: PubChem BioAssay AID1159580 (chemical genetic matrix, 2015)
The whole screen tested about 5,500 compounds, of which about 2,000 (36%) were called active. Not shown: some 18% with an inconclusive outcome. No stated cut-off is given here; in the data, active means normalized growth mostly below about 0.91 (no sharp cut-off); inconclusive means no clear call, values can overlap the other calls; inactive means mostly above about 0.92. The list shows a part of the results.

Assay: chemical genetic growth profiling, strain panel (AID 1159580);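 further: tested at 20 µM; growth read once vehicle control cultures reached saturation at 30 °C; 1 = growth at the plate median or of vehicle wells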
Conditions: growth OD
[1] = S. cerevisiae deletion strains, locus YAL013W, strain DEP1, stronger effect = lower value
[2] = S. cerevisiae deletion strains, locus YDR150W, strain NUM1, stronger effect = lower value
[3] = S. cerevisiae deletion strains, locus YGR078C, strain PAC10, stronger effect = lower value
[4] = S. cerevisiae deletion strains, locus YJR075W, strain HOC1, stronger effect = lower value
[5] = S. cerevisiae deletion strains, locus YMR263W, strain SAP30, stronger effect = lower value
[6] = S. cerevisiae deletion strains, locus YNL153C, strain GIM3, stronger effect = lower value
[7] = S. cerevisiae deletion strains, locus YPL055C, strain LGE1, stronger effect = lower value
[8] = S. cerevisiae deletion strains, locus YDL101C, strain DUN1, stronger effect = lower value
[9] = S. cerevisiae deletion strains, locus YHR030C, strain SLT2, stronger effect = lower value
[10] = S. cerevisiae deletion strains, locus YBR229C, strain ROT2, stronger effect = lower value
[11] = S. cerevisiae deletion strains, locus YDL134C, strain PPH21, stronger effect = lower value
[12] = S. cerevisiae deletion strains, locus YEL061C, strain CIN8, stronger effect = lower value
[13] = S. cerevisiae deletion strains, locus YHR087W, strain rtc3, stronger effect = lower value
[14] = S. cerevisiae deletion strains, locus YJR043C, strain POL32, stronger effect = lower value
[15] = S. cerevisiae deletion strains, locus YKL190W, strain CNB1, stronger effect = lower value
[16] = S. cerevisiae deletion strains, locus YLR039C, strain RIC1, stronger effect = lower value
[17] = S. cerevisiae deletion strains, locus YLR058C, strain SHM2 (second series), stronger effect = lower value
[18] = S. cerevisiae deletion strains, locus YLR085C, strain ARP6, stronger effect = lower value
[19] = S. cerevisiae deletion strains, locus YLR262C, strain YPT6, stronger effect = lower value
[20] = S. cerevisiae deletion strains, locus YML094W, strain GIM5, stronger effect = lower value
[21] = S. cerevisiae deletion strains, locus YMR219W, strain ESC1, stronger effect = lower value
[22] = S. cerevisiae deletion strains, locus YNL298W, strain CLA4 (second series), stronger effect = lower value
[23] = S. cerevisiae deletion strains, locus YNL322C, strain KRE1, stronger effect = lower value
[24] = S. cerevisiae deletion strains, locus YNR030W, strain Alg12, stronger effect = lower value
[25] = S. cerevisiae deletion strains, locus YPL241C, strain CIN2, stronger effect = lower value
[26] = S. cerevisiae deletion strains, locus YPR135W, strain CTF4, stronger effect = lower value
[27] = S. cerevisiae strains, strain wild type, stronger effect = lower value

Measured: normalized growth

CC(N)c1cccc(Cl)c1Cl (stereo unspecified)
inactive: [1] 1.01 | S. cerevisiae deletion strains, locus YAL040C, strain CLN3, stronger effect = lower value 0.969 | S. cerevisiae deletion strains, locus YCL061C, strain MRC1 (second series), stronger effect = lower value 1 | [2] 0.996 | S. cerevisiae deletion strains, locus YDR363W, strain ESC2, stronger effect = lower value 1.08 | S. cerevisiae deletion strains, locus YER002W, strain NOP16, stronger effect = lower value 1.01 | [3] 0.981 | [4] 1.02 | [5] 1 | S. cerevisiae deletion strains, locus YNL128W, strain TEP1, stronger effect = lower value 1.01 | [6] 0.972 | S. cerevisiae deletion strains, locus YNL175C, strain NOP13, stronger effect = lower value 0.981 | S. cerevisiae deletion strains, locus YNL197C, strain WHI3, stronger effect = lower value 0.953 | S. cerevisiae deletion strains, locus YNL224C, strain SQS1, stronger effect = lower value 1.01 | S. cerevisiae deletion strains, locus YOR083W, strain WHI5 (second series), stronger effect = lower value 1.01 | [7] 1.07

Cc1c(S(=O)(=O)Nc2cccc([N+](=O)[O-])c2)sc2ccc(Cl)cc12
active: [9] 0.752
inactive: S. cerevisiae deletion strains, locus YAR019C, strain CDC15, stronger effect = lower value 0.965 | S. cerevisiae deletion strains, locus YBL105C, strain PKC1, stronger effect = lower value 0.973 | S. cerevisiae deletion strains, locus YBR135W, strain CKS1, stronger effect = lower value 0.968 | S. cerevisiae deletion strains, locus YBR136W, strain MEC1, stronger effect = lower value 0.973 | S. cerevisiae deletion strains, locus YBR160W, strain CDC28, stronger effect = lower value 0.967 | S. cerevisiae deletion strains, locus YDL017W, strain CDC7, stronger effect = lower value 0.972 | S. cerevisiae deletion strains, locus YDL028C, strain MPS1, stronger effect = lower value 0.979 | [8] 0.963 | S. cerevisiae deletion strains, locus YDL108W, strain KIN28, stronger effect = lower value 0.981 | S. cerevisiae deletion strains, locus YDL132W, strain cdc53, stronger effect = lower value 0.955 | S. cerevisiae deletion strains, locus YDL214C, strain PRR2, stronger effect = lower value 0.991 | S. cerevisiae deletion strains, locus YDR052C, strain DBF4, stronger effect = lower value 0.958 | S. cerevisiae deletion strains, locus YDR054C, strain cdc34, stronger effect = lower value 0.969 | S. cerevisiae deletion strains, locus YDR226W, strain ADK1, stronger effect = lower value 0.966 | S. cerevisiae deletion strains, locus YDR477W, strain SNF1, stronger effect = lower value 0.979 | S. cerevisiae deletion strains, locus YER123W, strain YCK3, stronger effect = lower value 1.01 | S. cerevisiae deletion strains, locus YER133W, strain GLC7, stronger effect = lower value 0.982 | S. cerevisiae deletion strains, locus YFL009W, strain cdc4, stronger effect = lower value 0.97 | S. cerevisiae deletion strains, locus YFL029C, strain CAK1, stronger effect = lower value 0.97 | S. cerevisiae deletion strains, locus YFR003C, strain YPI1, stronger effect = lower value 0.98 | S. cerevisiae deletion strains, locus YFR019W, strain FAB1, stronger effect = lower value 0.975 | S. cerevisiae deletion strains, locus YFR028C, strain CDC14, stronger effect = lower value 0.973 | S. cerevisiae deletion strains, locus YGR040W, strain KSS1, stronger effect = lower value 0.96 | S. cerevisiae deletion strains, locus YGR052W, strain FMP48, stronger effect = lower value 1.09 | S. cerevisiae deletion strains, locus YGR092W, strain DBF2, stronger effect = lower value 0.932 | S. cerevisiae deletion strains, locus YHR079C, strain IRE1, stronger effect = lower value 0.913 | S. cerevisiae deletion strains, locus YHR082C, strain KSP1, stronger effect = lower value 1.01 | S. cerevisiae deletion strains, locus YHR205W, strain SCH9, stronger effect = lower value 0.986 | S. cerevisiae deletion strains, locus YIL147C, strain SLN1, stronger effect = lower value 0.976 | S. cerevisiae deletion strains, locus YJL095W, strain BCK1, stronger effect = lower value 0.979 | S. cerevisiae deletion strains, locus YJL128C, strain PBS2, stronger effect = lower value 0.963 | S. cerevisiae deletion strains, locus YJL157C, strain FAR1, stronger effect = lower value 1.01 | S. cerevisiae deletion strains, locus YJR016C, strain ILV3, stronger effect = lower value 0.969 | S. cerevisiae deletion strains, locus YJR066W, strain TOR1 (second series), stronger effect = lower value 0.999 | S. cerevisiae deletion strains, locus YJR066W, strain TOR1, stronger effect = lower value 1.03 | S. cerevisiae deletion strains, locus YKL048C, strain ELM1, stronger effect = lower value 0.967 | S. cerevisiae deletion strains, locus YKL067W, strain YNK1, stronger effect = lower value 0.99 | S. cerevisiae deletion strains, locus YKL101W, strain HSL1, stronger effect = lower value 0.981 | S. cerevisiae deletion strains, locus YKL193C, strain SDS22, stronger effect = lower value 0.971 | S. cerevisiae deletion strains, locus YKL203C, strain TOR2, stronger effect = lower value 1 | S. cerevisiae deletion strains, locus YLR113W, strain HOG1, stronger effect = lower value 0.878 | S. cerevisiae deletion strains, locus YLR133W, strain CKI1, stronger effect = lower value 0.989 | S. cerevisiae deletion strains, locus YLR403W, strain SFP1, stronger effect = lower value 0.954 | S. cerevisiae deletion strains, locus YML070W, strain DAK1, stronger effect = lower value 0.974 | S. cerevisiae deletion strains, locus YMR001C, strain CDC5, stronger effect = lower value 0.974 | S. cerevisiae deletion strains, locus YMR205C, strain PFK2 (second series), stronger effect = lower value 0.992 | S. cerevisiae deletion strains, locus YMR277W, strain FCP1, stronger effect = lower value 0.989 | S. cerevisiae deletion strains, locus YNL006W, strain LST8, stronger effect = lower value 0.966 | S. cerevisiae deletion strains, locus YNL020C, strain ARK1, stronger effect = lower value 0.972 | S. cerevisiae deletion strains, locus YNL161W, strain CBK1, stronger effect = lower value 0.971 | S. cerevisiae deletion strains, locus YNL183C, strain NPR1, stronger effect = lower value 0.926 | S. cerevisiae deletion strains, locus YNL207W, strain RIO2, stronger effect = lower value 0.983 | S. cerevisiae deletion strains, locus YNL222W, strain SSU72, stronger effect = lower value 0.966 | S. cerevisiae deletion strains, locus YNL307C, strain MCK1 (second series), stronger effect = lower value 0.988 | S. cerevisiae deletion strains, locus YOL078W, strain AVO1, stronger effect = lower value 0.975 | S. cerevisiae deletion strains, locus YOL136C, strain PFK27, stronger effect = lower value 0.968 | S. cerevisiae deletion strains, locus YOR061W, strain CKA2, stronger effect = lower value 0.966 | S. cerevisiae deletion strains, locus YOR119C, strain RIO1, stronger effect = lower value 1.08 | S. cerevisiae deletion strains, locus YOR231W, strain MKK1, stronger effect = lower value 0.955 | S. cerevisiae deletion strains, locus YOR329C, strain SCD5, stronger effect = lower value 0.971 | S. cerevisiae deletion strains, locus YPL031C, strain PHO85, stronger effect = lower value 0.985 | S. cerevisiae deletion strains, locus YPL153C, strain RAD53, stronger effect = lower value 0.962 | S. cerevisiae deletion strains, locus YPL204W, strain HRR25, stronger effect = lower value 0.964 | S. cerevisiae deletion strains, locus YPL209C, strain IPL1, stronger effect = lower value 0.973 | S. cerevisiae deletion strains, locus YPL256C, strain CLN2, stronger effect = lower value 0.926 | S. cerevisiae deletion strains, locus YPR025C, strain CCL1, stronger effect = lower value 0.97 | S. cerevisiae deletion strains, locus YPR106W, strain ISR1, stronger effect = lower value 0.971 | S. cerevisiae deletion strains, locus YPR111W, strain DBF20, stronger effect = lower value 0.965 | S. cerevisiae deletion strains, strain NNK1, stronger effect = lower value 0.951 | S. cerevisiae deletion strains, strain TSCII, stronger effect = lower value 0.964

Cc1nn(-c2ccccc2)nc1-c1nnc(-c2ccc(Cl)cc2)o1
inactive: [1] 1.02 | [10] 1.01 | S. cerevisiae deletion strains, locus YCL061C, strain MRC1, stronger effect = lower value 0.986 | [8] 0.995 | [11] 1 | [2] 1 | [12] 1.01 | [3] 0.993 | S. cerevisiae deletion strains, locus YGR229C, strain SMI1, stronger effect = lower value 1.01 | [9] 1.03 | [13] 1.04 | [14] 1.02 | [4] 1 | [15] 1.01 | [16] 1.04 | [17] 1.02 | [18] 1.03 | [19] 1.03 | [20] 1.04 | [21] 0.998 | [5] 1.05 | S. cerevisiae deletion strains, locus YMR307W, strain GAS1, stronger effect = lower value 1.07 | [6] 1 | [22] 1.01 | [23] 0.988 | [24] 1.03 | [7] 1.01 | [25] 1 | [26] 0.98 | [27] 1.01

FC(F)(F)Oc1ccccc1-c1nnc(-c2ccc(Cl)cc2)o1
active: [9] 0.442 | [4] 0.87 | [15] 0.9 | [18] 0.68 | [24] 0.837 | [25] 0.852
inactive: [1] 0.946 | [10] 0.968 | [8] 0.971 | [11] 0.963 | [2] 0.912 | [12] 0.931 | [3] 0.934 | [13] 0.924 | S. cerevisiae deletion strains, locus YJL187C, strain SWE1, stronger effect = lower value 0.957 | [14] 0.975 | [16] 0.874 | [17] 0.95 | [19] 0.963 | [20] 0.878 | [21] 0.966 | [5] 0.948 | [6] 0.976 | [22] 0.872 | [23] 0.944 | S. cerevisiae deletion strains, locus YOL006C, strain TOP1, stronger effect = lower value 0.767 | [7] 0.851 | [26] 0.73 | [27] 0.94
